Screens: PubChem BioAssay, The Scripps Research Institute Molecular Screening Center
Only some compounds are listed: those with a hit (about 1.8% of all), similar ones and a draw of the others.
PME-1 inh: blocks human protein phosphatase methylesterase 1 | inhibition, % at 5.9 µM | Q9Y570 | actives 0.53% (n = 320,000) | recombinant PME-1, FP-Rh probe fluorescence polarization | AID 2130;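 active means inhibition above the campaign mean of all compounds plus 3 SD, cut at about 26% in these data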;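 further: competitive labeling of PME-1 active site by serine hydrolase directed probe; inhibitors block probe labeling so polarization falls and inhibition rises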
GSTO1 inh: blocks human GSTO1 in RBBP9 counter-screen; P78417; recombinant GSTO1, activity-based probe fluorescence polarization; inhibition, % at 5.96 µM; actives 1.1% (n = 300,000);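 active means inhibition above the campaign mean inhibition plus 3 SD, cut at about 35% in these data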
PAD4 inh: PAD4 (human) enzyme inhibition; recombinant PAD4, RCA probe fluorescence polarization; actives 0.41% (n = 330,000); AID 485272; Q9UM07; inhibition, % at 6.36 µM;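 active means percent inhibition above a cutoff equal to the mean of all tested compounds plus 3 SD, cut at about 15% in these data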
Target sequence (Q9UM07 whole entry, looked up): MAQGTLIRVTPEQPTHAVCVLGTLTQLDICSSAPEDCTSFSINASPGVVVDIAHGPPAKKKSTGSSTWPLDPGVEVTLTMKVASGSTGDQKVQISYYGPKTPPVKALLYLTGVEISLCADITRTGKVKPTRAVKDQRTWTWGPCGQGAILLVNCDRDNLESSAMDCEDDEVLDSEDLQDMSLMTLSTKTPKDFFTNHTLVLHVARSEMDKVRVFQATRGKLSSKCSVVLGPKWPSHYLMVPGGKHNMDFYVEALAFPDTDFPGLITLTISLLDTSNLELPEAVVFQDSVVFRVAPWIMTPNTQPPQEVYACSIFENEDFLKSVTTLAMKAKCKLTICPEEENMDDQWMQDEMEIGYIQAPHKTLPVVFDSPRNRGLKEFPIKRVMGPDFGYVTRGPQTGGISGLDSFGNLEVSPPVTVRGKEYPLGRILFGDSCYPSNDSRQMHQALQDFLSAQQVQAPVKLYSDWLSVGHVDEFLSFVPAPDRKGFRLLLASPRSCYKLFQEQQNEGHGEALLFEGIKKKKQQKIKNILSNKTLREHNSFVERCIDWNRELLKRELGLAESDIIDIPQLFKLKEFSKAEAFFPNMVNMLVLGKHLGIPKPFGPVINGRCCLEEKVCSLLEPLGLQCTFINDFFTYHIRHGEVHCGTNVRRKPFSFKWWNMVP
LYPLA1 counter: LYPLA1 (human) inhibition in PME1 counter-screen; O75608; recombinant LYPLA1, FP-Rh probe fluorescence polarization; inhibition, % at 5.9 µM; actives 0.16% (n = 320,000);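 active means inhibition above the mean of all tested compounds plus 3 SD, set per campaign, cut at about 14% in these data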;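 further: inhibitors block serine hydrolase probe labeling of LYPLA1 so polarization falls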
Fam108B inh: blocks mouse Fam108B hydrolase in RBBP9 counter-screen. recombinant Fam108B, FP-Rh probe fluorescence polarization. inhibition, % at 9.51 µM. actives 0.33% (n = 300,000). AID 1947;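 active means inhibition above the screen mean inhibition plus 3 SD, computed separately per campaign, cut at about 18% in these data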;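 further: inhibitors lower polarization as less probe binds the enzyme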
LYPLA2 inh: counter-screen for PME1 inhibitors: inhibitors of human LYPLA2; O95372; actives 0.38% (n = 320,000); recombinant LYPLA2, FP-Rh probe fluorescence polarization; inhibition, % at 5.9 µM;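 active means inhibition above the screen-wide mean plus 3 SD, limit set per campaign, cut at about 26% in these data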
Fam108b confirm: Fam108b (mouse) hydrolase inhibition, confirmation assay. shares compounds with Fam108B inh. recombinant Fam108b, FP-Rh probe fluorescence polarization. inhibition, % at 9.51 µM. actives 44% (n = 930). AID 1978;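 active means inhibition above a limit from the primary screen, the mean over all compounds plus 3 SD, cut at about 19% in these data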;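 further: inhibitors free the probe so polarization falls as inhibition rises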
Fam108b inh: mouse ABHD17B inhibition; shares compounds with Fam108B inh; recombinant Fam108b, gel-based ABPP, fluorophosphonate probe; inhibition, % at 20 µM; actives 44% (n = 260); AID 588649; in the data active means inhibition above about 40%
GSTO1 confirm: confirmation of human GSTO1 inhibitors; shares compounds with GSTO1 inh; recombinant GSTO1, probe fluorescence polarization; inhibition, % at 5.96 µM; actives 54% (n = 2,400);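 active means inhibition above the primary screen's cutoff, its mean inhibition plus 3 SD, cut at about 35% in these data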;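 further: loss of polarization as inhibitors block binding of rhodamine sulfonate ester activity probe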
LYPLA1 conf: LYPLA1 (human) inhibition, confirmation counter-screen. shares compounds with LYPLA1 counter. recombinant LYPLA1, FP-Rh probe fluorescence polarization. inhibition, % at 5.9 µM. actives 69% (n = 480). AID 2233;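 active means mean inhibition across replicates above the hit cutoff set in the primary screen, cut at about 15% in these data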;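 further: loss of FP-Rh probe labeling of LYPLA1 seen as lower polarization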
LYPLA2 confirm: counter-screen for PME1 inhibitors: confirmation of human LYPLA2 inhibitors. shares compounds with LYPLA2 inh. recombinant LYPLA2, FP-Rh probe fluorescence polarization. inhibition, % at 5.9 µM. actives 72% (n = 1,100). AID 2232;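 active means mean inhibition across replicates above the hit cutoff set in the primary screen, cut at about 26% in these data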;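 further: blocked labeling of the enzyme by serine hydrolase FP-Rh probe lowers polarization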
PAD4 confirm: PAD4 (human) inhibition, confirmed; shares compounds with PAD4 inh; recombinant PAD4, RCA probe fluorescence polarization; inhibition, % at 6.36 µM; actives 28% (n = 1,200); AID 488796;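 active means mean inhibition across replicates above the hit cutoff set by the earlier primary screen, cut at about 15% in these data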;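 further: inhibitors block active-site labeling by the probe so polarization falls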
Large screens that a line does not name were inactive (follow-up assays come after a bar, where shown).

CCC(C)/C=C(C)/C=C/C1=CC2=C(Cl)C(=O)C(C)(OC(C)=O)C(=O)C2=CO1 (configuration not stated)	GSTO1 inh 43 | GSTO1 confirm 40
CC1Oc2cc3c(-c4c(O)cc(O)c5c(O)c6c(cc45)OC(C)C(C)C6=O)c(O)cc(O)c3c(O)c2C(=O)C1C (configuration not stated)	PME-1 inh 28, GSTO1 inh 73, Fam108B inh 41 | Fam108b confirm 37 | Fam108b inh inactive | GSTO1 confirm 60
O=C1C(=O)c2ccccc2-c2ccccc21	PME-1 inh 37, GSTO1 inh 90, PAD4 inh 82, LYPLA1 counter 83, Fam108B inh 64, LYPLA2 inh 85 | Fam108b confirm 65 | Fam108b inh inactive | GSTO1 confirm 94 | LYPLA1 conf 85 | LYPLA2 confirm 90 | PAD4 confirm 76
CC1(C)CC(N(CCc2ccccc2)Cc2ccccc2)CCO1 (configuration not stated)	none
C[n+]1c2ccccc2nc2ccc(NCCO)cc21	PME-1 inh 71, GSTO1 inh 69, PAD4 inh 84, LYPLA1 counter 70, Fam108B inh 72, LYPLA2 inh 63 | Fam108b confirm 42 | Fam108b inh inactive | GSTO1 confirm 46 | LYPLA1 conf 63 | LYPLA2 confirm 48
COc1ccc(OC)c(N2C(=O)/C(=C/c3ccco3)C(=O)NC2=S)c1	PME-1 inh 39, Fam108B inh 82, LYPLA2 inh 30 | Fam108b confirm inactive | LYPLA2 confirm inactive
CN1/C(=C\C=C\C2=[N+](C)c3ccc4ccccc4c3C2(C)C)C(C)(C)c2ccccc21	PME-1 inh 179, PAD4 inh 119
O=[N+]([O-])c1ccccc1Cl	none (no result: GSTO1 inh, Fam108B inh)
Nc1ccc(C2(c3ccc(N)cc3)CN3CCC2CC3)cc1	none
Cn1cccc1CNCCc1ccc(F)cc1	none
CC(=O)c1ccc2c(c1)C1C(Cl)C(Sc3ccccc3[N+](=O)[O-])CC1C(c1ccccc1)N2 (configuration not stated)	PME-1 inh 70, Fam108B inh 38 | Fam108b confirm inactive
C/C(=N\NC(=O)c1ccccc1O)c1c(O)n(Cc2ccccc2)c(=O)[nH]c1=O	Fam108B inh 21 | Fam108b confirm 82 | Fam108b inh inactive
CN(C)CCc1nn[nH]n1	none
CCOC(=O)c1cc2c(cn1)[nH]c1ccccc12	none
NC(N)=N/N=C/c1ccc(N(c2ccccc2)c2ccccc2)cc1	Fam108B inh 19 | Fam108b confirm 19
CCCNC(=O)N1[C@H]2CC[C@@H]1C(C(=O)OC)=C(c1c(C)noc1C)C2	none (no result: GSTO1 inh, Fam108B inh)
Cc1nc2c(=O)n(C)c(=O)nc-2n(C)n1	PME-1 inh 36, GSTO1 inh 98, PAD4 inh 77, LYPLA1 counter 88, Fam108B inh 66, LYPLA2 inh 88 | Fam108b confirm 82 | Fam108b inh inactive | GSTO1 confirm 96 | LYPLA1 conf 83 | LYPLA2 confirm 95 | PAD4 confirm 69
CC(C)OCCCNC(=O)c1c(N)n(Cc2cccs2)c2nc3ccccc3nc12	GSTO1 inh 60, PAD4 inh 52, Fam108B inh 19 | Fam108b confirm inactive | GSTO1 confirm inactive | PAD4 confirm inactive
C/C(=N\NC(=O)c1ccccc1O)c1c(O)n(C2CCCCC2)c(=O)[nH]c1=O	Fam108B inh 19 | Fam108b confirm 21
COc1ccc(OC)c(N2C(=O)NC(=O)/C(=C/c3ccc([N+](=O)[O-])s3)C2=O)c1	Fam108B inh 46 | Fam108b confirm inactive
CC1=Nc2ccccc2/C1=C/c1c(O)[nH]c(=O)[nH]c1=O	none
O=C(CN1CCCC1=O)N1CCOCC1	GSTO1 inh 56 | GSTO1 confirm inactive
Cc1ccc(N2C(=O)CC(=O)NC2=O)c(C)c1	none
O=C1NC(=O)C(Sc2ccccc2[N+](=O)[O-])C(=O)N1	GSTO1 inh 48 | GSTO1 confirm inactive
CSc1ncc(Cl)c(C(=O)O)n1 (tested in a mixture with another compound)	none
O=C(C(=C1N(Cc2ccc(Cl)nc2)CCN1Cc1ccc(Cl)nc1)[N+](=O)[O-])C(Cl)Cl	none
O=c1[nH]c(O)c(/C=C2/C=CC(c3cc(Cl)ccc3Cl)=N2)c(=O)[nH]1	Fam108B inh 27 | Fam108b confirm 20
CN1CC(C(=O)c2cccc(C(F)(F)F)c2)C(c2ccc(Cl)cc2)C1 (configuration not stated)	Fam108B inh 20 | Fam108b confirm inactive
CCn1nc(-c2ccccc2)nc2c(=O)n(C)c(=O)nc1-2	PME-1 inh 42, GSTO1 inh 90, PAD4 inh 68, LYPLA1 counter 89, Fam108B inh 65, LYPLA2 inh 96 | Fam108b confirm 86 | Fam108b inh inactive | GSTO1 confirm 92 | PAD4 confirm inactive
CN1/C(=C\C=Nc2ccccc2)C(C)(C)c2ccccc21	none
COc1ccc(OC)c(N2C(=O)CC(=O)NC2=O)c1	none
CCC(C)N1CCN(C(=O)COc2ccc3ccccc3c2)CC1 (configuration not stated)	none
COc1nc(NCC2CCCO2)nc(N2CC3CC(C2)c2cccc(=O)n2C3)n1 (configuration not stated)	none
CNc1ccc2nc3ccccc3[n+](C)c2c1	PME-1 inh 116, GSTO1 inh 101, PAD4 inh 108, LYPLA1 counter 103, Fam108B inh 102, LYPLA2 inh 117 | Fam108b confirm 67 | Fam108b inh inactive | GSTO1 confirm 62 | LYPLA1 conf 83 | LYPLA2 confirm 94 | PAD4 confirm 92
S=P(NC1CCCCC1)(N1CC1)N1CC1	none
OCCNc1c2c(nc3ccccc13)CCCC2	none
COc1cccc(C(=O)C2CN(C)CC2c2ccc(Cl)cc2)c1 (configuration not stated)	none
CCOc1ccc(Cl)cc1CNCCc1ccc(F)cc1	none
